“And” between values parts separate entries of the source, which are not always exact repeats. Equal values may be shown once. Inconclusive results are not listed. Where a call stands in place of a potency, no number is given. The source made the active and inactive calls. Calls follow the shape of the dose curve; as a rule, active = well fitted inhibition curve with a large enough effect; inconclusive = small, poorly fitted or top-dose-only effect; inactive = no such curve, though single readings can be large or run the other way. Where a SMILES comes first, the peptide text is derived from it. Bridges are numbered along the chain shown (N, C = ends). [ ]: non-standard residue; d: D form. The star is where a group is joined. X1 = CCC(C)C(N)C1=NC(C(=O)*)CS1; dOrn = NCCC[C@@H](N)C(=O)O
Assay: Primary qHTS for inhibitors of nuclear receptor binding SET domain protein 2 (NSD2) in an RCH-ACV wild type WT cells (2C) (AID 1645877); also: nearly all actives have a fitted effect of over 70% in size
Details: RCH-ACV (leukaemia line) NSD2 WT (2C) viability, CellTiter-Glo, 72 h; series mostly up to 44.9 µM
Potency is read from the fitted curve at half-maximal effect.

| Compound | Potency |
| --- | --- |
| CON(C)C(=O)N1N=C(c2cc(F)ccc2F)S[C@@]1(CCCN)c1ccccc1 | 6.5 nM (active) and 13.2 nM (active) |
| Nc1ncnc2c1ncn2[C@H]1CCCO1 | inactive |
| COc1ccc(C[C@H](N)C(=O)N[C@H]2[C@@H](O)[C@H](n3cnc4c(N(C)C)ncnc43)O[C@@H]2CO)cc1 | 258 nM (active) |
| CCNC(=O)[C@H]1O[C@H](n2cnc3c(NCC(c4ccccc4)c4ccccc4)nc(C(=O)NCCNC(=O)NC4CCN(c5ccccn5)CC4)nc32)[C@H](O)[C@@H]1O | inactive |
| Cc1onc(-c2ccccc2)c1C(=O)N[C@@H]1C(=O)N2[C@@H]1SC(C)(C)[C@@H]2C(=O)O | inactive |
| C[C@]12C=CC(=O)C=C1CC[C@@H]1[C@@H]2[C@@H](O)C[C@@]2(C)[C@H]1CC[C@]2(O)C(=O)COC(=O)CCC(=O)O | 258 nM (active) |
| OC[C@H]1O[C@@H](n2cnc3c2NC=NC[C@H]3O)C[C@@H]1O | inactive |
| Cc1cc(N2CCCCC2)nc2ccccc12 | inactive |
| O=C1N(CC2CCCCN2)CCN1c1ccccc1 (stereo unspecified) | inactive |
| COC(=O)[C@H](CC1C=NC=N1)NCC12CC3CC(CC(C3)C1)C2 (stereo partly specified) | inactive |
| Clc1ccc(CN[C@H]2CCN(c3ncc(Br)cn3)C2)c(Cl)c1 | inactive |
| C[C@H](CCC(=O)O)[C@H]1CC[C@H]2[C@@H]3[C@H](O)C[C@@H]4C[C@H](O)CC[C@]4(C)[C@H]3CC[C@]12C | inactive |
| CCC(C)C(N)C1=NC(C(=O)N[C@@H](CC(C)C)C(=O)N[C@H](CCC(=O)O)C(=O)N[C@H](C(=O)N[C@H]2CCCCNC(=O)[C@H](CC(N)=O)NC(=O)[C@@H](CC(=O)O)NC(=O)[C@H](Cc3cnc[nH]3)NC(=O)[C@@H](Cc3ccccc3)NC(=O)[C@H]([C@@H](C)CC)NC(=O)[C@@H](CCCN)NC2=O)[C@@H](C)CC)CS1 (stereo partly specified) (X1-L[dE]IK[dOrn]I[dF]H[dD]N; lactam 4-C) | inactive |
| COc1ccccc1-n1c(SCC(=O)Nc2nc3ccc(C)cc3s2)nc2c(c1=O)SCC2 | inactive |
| CCCCNC(=O)[C@@H]1Cc2ccccc2N1C(=O)[C@@H](N)CC | inactive |
| NCc1c[nH]c(=S)n1C1CCc2c(F)cc(F)cc2C1 (stereo unspecified) | inactive |
| CC1(C)OC(=O)C(OCC2CC2)=C1c1ccc(S(C)(=O)=O)cc1 | inactive |
| O=c1c2cccnc2n(-c2cccc([N+](=O)[O-])c2)c(=O)n1Cc1ccncc1 | inactive |

| Compound | Potency |
| --- | --- |
| CCOC(=O)c1c(C)nn(-c2cccc([N+](=O)[O-])c2)c1C | inactive |
| O=C(O)c1n[nH]c2c1C[C@H]1C[C@@H]21 | inactive |
| Cc1ccc2c(c1)C=Cc1cc(C)ccc1C2c1cn(Cc2ccc(C(=O)Nc3nn[nH]n3)o2)c(=O)[nH]c1=S | inactive |
| CCS(=O)(=O)N1CCC([C@@H](C)n2c(C)c(C(=O)NCc3c(OC)cc(C)[nH]c3=O)c3ccccc32)CC1 | inactive |
| CO[C@@H]1COCC[C@@H]1N[C@@H]1CC[C@@](C(=O)N2CCc3ncc(C(F)(F)F)cc3C2)(C(C)C)C1 | inactive |
| COCC(=O)N1CCc2cc(-c3csc(NC(=O)c4cc(OC)cc(OC)c4)n3)ccc21 | inactive |
| Cc1ccc(C(=O)Nc2ccc(Oc3cc4cnn(C)c4cc3-c3cn[nH]c3)c(F)c2)c(=O)n1-c1ccc(F)cc1 | 2.9 µM (active) and 3.72 µM (active) |
| COc1cccc(-c2ccc([C@@H](Oc3cc(-c4ccc(C[C@H](N)C(=O)O)cc4)nc(N)n3)C(F)(F)F)cc2)c1 | inactive |
| COc1ccc2cc(OCC3(C(=O)O)CN(C(=O)c4ccc(F)cc4)C3)ccc2c1 | inactive |
| CC(C)N(C[C@H]1O[C@@H](n2cnc3c(N)ncnc32)[C@H](O)[C@@H]1O)C1CC(CCc2nc3ccc(C(C)(C)C)cc3[nH]2)C1 (stereo partly specified) | inactive |
| CN(C)c1cccc(-c2c3c(=O)n(-c4ccccc4Cl)[nH]c3cc(=O)n2C)c1 | inactive |
| CNC(=O)Nc1ccc(OC)c(NC(=O)NC(=O)c2cc(F)c(F)cc2Cl)c1 | inactive |
| Cc1nc2c(-c3cnc(N)nc3)nc(N3CCOCC3)nc2n1C(C)C | 72.8 nM (active) and 132 nM (active) |
| O=C(c1ccc(C#Cc2cccc(F)c2)cn1)N1CC2CC2C1 (stereo unspecified) | inactive |
| COc1cc(N2CCC(N(C)C)CC2)ccc1Nc1ncc(Cl)c(Nc2ccccc2P(C)(C)=O)n1 | 3.25 µM (active) and 3.32 µM (active) |
| CNC(=O)c1ccc2cc([C@@]3(O)CCn4cncc43)ccc2c1 | inactive |
| NC(Cc1c[nH]c2ccccc12)C(=O)NC(CCC(=O)O)C(=O)O (stereo unspecified) | inactive |
| CC(C)c1ccc(CC(=O)N2CCC[C@@H](c3cccc(OC(C)(C)C(=O)O)c3)C2)cc1 | inactive |
